# Out of some 2,300 compounds screened, about 1,500 (65%) were called active. No rule for the calls is given here. So high a share suggests a set chosen from earlier hits. A selection follows.
# Test: PubChem AID 2252;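 also: 100% = mean of untreated cell control wells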
# Settings: THP-1 viability, CellTiter-Glo luminescence, 72 h; min viability: minimum viability across concentrations, stronger effect = lower value, concentration not given here; series mostly up to 50 µM; viability: at the top concentration
Compound,viability,min viability
O=C(c1cccs1)N1CCN(S(=O)(=O)c2ccccc2)CC1,93.3% (inactive),–
COc1ccc(Cl)cc1NC(=O)c1cc(-c2ccccc2)on1,92% (inactive),–
C#CCOCCOCCOCCNc1nc(N2CCN(C(=O)[C@H](CCCCN)n3cc([C@@H](N)CC(C)C)nn3)CC2)nc(N2CCN(C(=O)[C@H](Cc3cc4ccccc4[nH]3)n3cc([C@@H](N)Cc4ccc(O)cc4)nn3)CC2)n1,98.8% (inactive),–
CO[C@@]1(NC(=O)C2SC(=C(C(N)=O)C(=O)O)S2)C(=O)N2C(C(=O)O)=C(CSc3nnnn3C)CS[C@@H]21 (stereo not given in full),84.2% (inactive),–
CC1=NOC(=O)/C1=C/c1ccc(O)cc1,94.8% (inactive),–
Fc1ccccc1CCNCc1ccccc1,84.2% (inactive),–
CCn1cc(C(=O)O)c(=O)c2cc(F)c(N3CCN(C(=O)Nc4ccccc4)CC3)cc21,82.1% (inactive),–
COc1ccc(Cl)cc1S(=O)(=O)N1CCN(C(=O)c2ccco2)CC1,94% (inactive),–
C#CCOCCOCCOCCNc1nc(N2CCN(C(=O)[C@H](Cc3ccc(O)cc3)n3cc([C@@H](N)CC(C)C)nn3)CC2)nc(N2CCN(C(=O)[C@H](Cc3ccc(O)cc3)n3cc([C@@H](N)CC(C)C)nn3)CC2)n1,102% (inactive),–
O=C(O)c1ccc(CSc2nnnn2C2CCCCC2)cc1,99.2% (inactive),–
COC(=O)c1ccc(NC(=O)c2ccccc2N(C)S(=O)(=O)c2ccccc2)cc1,80.3% (inactive),–
CCOC(=O)c1sc(N)c(C(=O)OC)c1C,83.4% (inactive),–
COc1cc(OC)nc(NC(=O)C(C)C)n1,93.5% (inactive),–
C[C@]1(OC(=O)/C=C/c2ccccc2)C[C@@H](O)[C@]2(O)C=CO[C@@H](O[C@@H]3O[C@H](CO)[C@@H](O)[C@H](O)[C@H]3O)[C@@H]21,87.5% (inactive),–
O=[N+]([O-])c1ccc(CN2CCSCC2)cc1,98.1% (inactive),–
NC(=O)c1cc(S(=O)(=O)Nc2cccc(F)c2)co1,99.6% (inactive),–
O=C(N/N=C/c1ccc(F)c(F)c1)c1cc2c(s1)-c1ccccc1CC2,97.7% (inactive),–
O=C(COc1ccc(Cl)cc1)N1CCN(C2CCCC2)CC1,110% (inactive),92.7%
O=C(/C=C/c1ccccc1)OCc1cnc(Cl)s1,98.5% (inactive),–
CCOC(=O)c1cccc(NC(=O)C2CCC(CNc3c(N4CCOCC4)c(=O)c3=O)CC2)c1 (stereo not given),91.6% (inactive),–

Compound,viability,min viability
Cc1cc(C(=O)Nc2cccnc2)on1,101% (inactive),–
O=c1c2ccccc2[nH]c2ccccc12,86.8% (inactive),–
CCN1CCN(C(=O)c2cc3ccc(OC)cc3[nH]2)CC1,97.6% (inactive),–
CC(C)(C)NC(=O)/C=C/c1ccc(C(F)(F)F)cc1,92.3% (inactive),–
COc1cccc(CNc2nn[nH]n2)c1OC,106% (inactive),–
Nc1ccc(S(=O)(=O)Nc2ccc(Cl)nn2)cc1,98.9% (inactive),–
O=C(NC1(C(F)(F)F)C(=O)Nc2c1c(=O)[nH]c(=O)n2-c1ccccc1)c1ccncc1 (stereo not given),88.6% (inactive),–
CC(C)C(NS(=O)(=O)c1cccc2nsnc12)C(=O)N1CCn2c1nc1ccccc12 (stereo not given),94.3% (inactive),–
O=S(=O)(Nc1cccc(-c2cn3c(n2)SCC3)c1)c1ccc(F)cc1F,89.8% (inactive),–
CCOc1ccc(N2CC(C(=O)OCC(=O)NCc3ccccc3)CC2=O)cc1 (stereo not given),103% [at 25 µM] (inactive),–
O=C(NC(=S)Nc1c(F)cc(F)cc1Br)c1ccc2c(c1)OCCO2,94% (inactive),–
CCOC(=O)/C=C1/N(C)c2ccccc2C1(C)C,97.1% (inactive),–
CCCCOc1ccc(CN2CCC(O)CC2)cc1,95.6% (inactive),–
CCO[C@H]1OC(C(=O)O)=C[C@@H](c2ccccc2)[C@@H]1CCCO,93.8% (inactive),–
CCc1nc(SCC(=O)NCCc2ccccc2)c2c(=O)n(C)c(=O)n(C)c2n1,105% (inactive),–
C/C(=C\C(=O)OCCCCCCCCC(=O)O)C[C@@H]1OC[C@H](C[C@@H]2O[C@H]2[C@@H](C)[C@H](C)O)[C@@H](O)[C@H]1O,96.7% (inactive),–
Cc1cc(C)n2nc(S(=O)(=O)Nc3c(Cl)cccc3Cl)nc2n1,104% (inactive),–
COc1cccc(OC)c1C(=O)Nc1ccc(N2CCN(S(C)(=O)=O)CC2)cc1,84.6% (inactive),–
O=C(c1ccccc1F)N1C(=O)c2cccc3cccc1c23,91.2% (inactive),–
CCc1cccc2c(C=C(C#N)C#N)cn(CC(=O)N3CCCCCC3)c12,103% (inactive),–

Compound,viability,min viability
COc1ccc(-c2cc(C(=O)Nc3ccc(S(=O)(=O)Nc4onc(C)c4C)cc3)c3ccccc3n2)cc1OC,96% (inactive),–
O=C1C(O)=C(O)C(=O)c2ccccc21,81.8% (inactive),–
Cc1cccc2cc(C(c3nnnn3Cc3ccccc3)N3CCN(C)CC3)c(=O)[nH]c12 (stereo not given),102% (inactive),–
O=C(C[n+]1cc(-c2ccc(Cl)cc2)n2c1CCC2)Nc1nc(-c2ccccc2)cs1,109% (inactive),–
C#CCOCCOCCOCCNc1nc(N2CCN(C(=O)[C@H](CCCCN)n3cc([C@@H](N)CO)nn3)CC2)nc(N2CCN(C(=O)[C@H](Cc3cc4ccccc4[nH]3)n3cc([C@@H](N)Cc4ccc(O)cc4)nn3)CC2)n1,91.4% (inactive),–
COc1ccc(-n2nnc3c(SCC(=O)N4CCCc5ccccc54)ncnc32)cc1,99.5% (inactive),–
CC(C)(C)SCCNC(=O)c1ccccc1,97.1% (inactive),–
Cc1cc(C)c2c(=O)[nH]c(SCC(=O)N3CCCCC3)nc2n1,87.6% (inactive),–
CN(CC(=O)NCc1ccncc1)S(=O)(=O)c1ccccc1,95.6% (inactive),–
O=C(Nc1ccc2c(c1)OCCO2)C(=S)NCc1ccccc1,81.3% (inactive),–
CCN(CC)CCn1nc(C)nc1-c1ccccc1O,95.7% (inactive),–
CCN(CC(=O)Nc1ccc(C(=O)OC)cc1)C1CCCCC1,97.9% [at 25 µM] (inactive),–
CC(=O)NS(=O)(=O)c1ccc(Nc2ccc([N+](=O)[O-])c3nonc23)cc1,93.8% (inactive),–
O=C(NC(CO)Cc1ccc([N+](=O)[O-])cc1)C(Cl)Cl (stereo not given),94% (inactive),–
C#CCOCCOCCOCCNc1nc(N2CCN(C(=O)[C@H](Cc3cc4ccccc4[nH]3)n3cc([C@@H](N)CC(C)C)nn3)CC2)nc(N2CCN(C(=O)[C@H](Cc3cc4ccccc4[nH]3)n3cc([C@@H](N)CC(C)C)nn3)CC2)n1,91.9% (inactive),–
COCCN1C(=O)C(=O)/C(=C(/O)c2cccc(OC)c2)C1c1ccncc1 (stereo not given),117% (inactive),–
Cc1cccc(NC(=O)CSc2nc3c([nH]c4ccccc43)c(=O)n2C)c1,87.8% (inactive),–
O=C(COc1ccc(Cl)cc1)Nc1cccc(-c2ccc3nncn3n2)c1,82.9% (inactive),–
CO[C@H]1/C=C/O[C@@]2(C)Oc3c(C)c(O)c4c(O)c(c(C=NN5CCN(C)CC5)c(O)c4c3C2=O)NC(=O)/C(C)=C\C=C\[C@H](C)[C@H](O)[C@@H](C)[C@@H](O)[C@@H](C)[C@H](OC(C)=O)[C@@H]1C,81.3% (inactive),–

# From PubChem BioAssay AID2252 (Southern Research Specialized Biocontainment Screening …, 2010)
